Experiment [1] can be described thus: qHTS assay to identify small molecule antagonists of the thyroid receptor (TR) signaling pathway - cell viability counter screen (AID 743064). Also: nearly all actives have a fitted effect of over 50% in size. Also: potency is read from the fitted curve at half-maximal effect. The procedure, abridged:
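Fluorescence from CellTiter-Fluor, added after 23.5 h exposure at 37 °C, reported viability of GH3.TRE-Luc cells co-treated with compound and 1 nM T3. Measured in the same wells as the luciferase TR readout.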
For orientation: In qHTS, concentration-response curves come from the screen itself.

Experiment [2] deals with thyroid hormone receptor (rat, GH3 cells). Kind of experiment: qHTS assay to identify small molecule agonists of the thyroid receptor (TR) signaling pathway (AID 743066; calls by dose curve).
For experiment [3], the target named is Estrogen receptor (Homo sapiens) (UniProt P03372). In words: qHTS assay to identify small molecule antagonists of the estrogen receptor alpha (ER-alpha) signaling pathway (AID 743069; active = well fitted curve in the direction sought with a large enough effect in the signal ratio in the repeat runs, not every such curve was filed as active; inconclusive = weak or mixed curves, or effect the other way; inactive = no such curve, though single readings can be large or run the other way; the % refers to the signal ratio; also: potency is read from the fitted curve at half-maximal effect). The method in brief:
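Fluorescence intensity from a beta-lactamase FRET substrate served as the read-out. Cells: HEK293 with stably integrated ER-alpha-UAS-bla reporter. Agonist 17beta-estradiol was co-added with compounds; incubation 18 hr at 37C, substrate 2 hr at room temperature.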

A short description of experiment [4]: qHTS assay to identify small molecule antagonists of the estrogen receptor alpha (ER-alpha) signaling pathway - cell viability counter screen (AID 743074; calls by dose curve; also: nearly all actives have a fitted effect of over 45% in size).
Experiment [5] addresses Estrogen receptor (Homo sapiens) (UniProt P03372). In words: qHTS assay to identify small molecule agonists of the estrogen receptor alpha (ER-alpha) signaling pathway (AID 743075; calls by dose curve).
For experiment [6] the target is unchanged. In words: qHTS assay to identify small molecule agonists of the estrogen receptor alpha (ER-alpha) signaling pathway using the BG1 cell line (AID 743079). Also: nearly all actives have a fitted effect of over 20% in size.
Experiment [7] in a line: qHTS assay to identify small molecule antagonists of the estrogen receptor alpha (ER-alpha) signaling pathway using the BG1 cell line (AID 743080; calls by dose curve; also: series mostly up to about 70 µM; nearly all actives have a fitted effect of over 25% in size). The method in brief:
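Antagonist mode: compounds in DMSO were pinned onto BG1-Luc-4E2 cells alongside 17beta-estradiol agonist, incubated 21.5 h, and ERE-driven luciferase measured with ONE-Glo. Cytotoxicity was multiplexed using CellTiter-Fluor fluorescence.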

Experiment [8] can be described thus: qHTS assay to identify small molecule antagonists of the estrogen receptor alpha (ER-alpha) signaling pathway using the BG1 cell line - cell viability counter screen (AID 743081).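 Also: compound given together with 17beta-estradiol as the ER stimulus; series mostly up to about 70 µM; nearly all actives have a fitted effect of over 45% in size.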
The next experiment addresses Aromatase (Homo sapiens) (UniProt P11511). In words: qHTS assay to identify aromatase inhibitors (AID 743083). Also: series mostly up to about 70 µM; nearly all actives have a fitted effect of over 55% in size.
Experiment [9] can be described thus: qHTS assay to identify small molecule antagonists of the thyroid receptor (TR) signaling pathway (AID 743065). Also: series mostly up to about 70 µM; nearly all actives have a fitted effect of over 55% in size. The method in brief:
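Antagonism measured as loss of luciferase signal in GH3 cells stably carrying a TRE-luciferase reporter, co-treated with compound and T3 (1 nM final) for 23.5 h at 37 C. Viability was read in the same well by CellTiter-Fluor.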

This passage reports Potency and outcome results from PubChem BioAssay (Tox21).

SMILES strings stand for the structures. Values joined by “and” are separate entries in the source; they are usually repeats but may differ in a detail not shown here. Identical values can stand only once. Where a structure was tested more than once in an assay, its records may differ in their call. Active and inactive are the calls of the source. Unless noted, calls follow the shape of the dose curve; as a rule, active = well fitted curve in the direction sought with a large enough effect in the repeat runs; inconclusive = weak or mixed curves; inactive = no such curve, though single readings can be large; an effect the other way counts as inactive or inconclusive.

Sequence of Aromatase (Homo sapiens) (P11511 whole entry, looked up): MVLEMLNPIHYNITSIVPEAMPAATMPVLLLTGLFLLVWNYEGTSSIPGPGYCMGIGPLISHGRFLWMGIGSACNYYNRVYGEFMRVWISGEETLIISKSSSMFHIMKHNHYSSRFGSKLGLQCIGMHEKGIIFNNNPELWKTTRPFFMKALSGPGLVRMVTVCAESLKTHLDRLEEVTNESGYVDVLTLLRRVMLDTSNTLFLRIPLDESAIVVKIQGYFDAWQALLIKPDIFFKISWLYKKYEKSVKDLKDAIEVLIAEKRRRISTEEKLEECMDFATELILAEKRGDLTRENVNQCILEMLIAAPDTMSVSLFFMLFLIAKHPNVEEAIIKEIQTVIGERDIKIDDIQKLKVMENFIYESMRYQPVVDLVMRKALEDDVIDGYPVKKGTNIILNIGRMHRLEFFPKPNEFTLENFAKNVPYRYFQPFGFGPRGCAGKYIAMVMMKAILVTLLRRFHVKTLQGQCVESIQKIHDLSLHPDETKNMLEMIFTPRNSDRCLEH
Sequence of Estrogen receptor (Homo sapiens) (P03372 whole entry, looked up): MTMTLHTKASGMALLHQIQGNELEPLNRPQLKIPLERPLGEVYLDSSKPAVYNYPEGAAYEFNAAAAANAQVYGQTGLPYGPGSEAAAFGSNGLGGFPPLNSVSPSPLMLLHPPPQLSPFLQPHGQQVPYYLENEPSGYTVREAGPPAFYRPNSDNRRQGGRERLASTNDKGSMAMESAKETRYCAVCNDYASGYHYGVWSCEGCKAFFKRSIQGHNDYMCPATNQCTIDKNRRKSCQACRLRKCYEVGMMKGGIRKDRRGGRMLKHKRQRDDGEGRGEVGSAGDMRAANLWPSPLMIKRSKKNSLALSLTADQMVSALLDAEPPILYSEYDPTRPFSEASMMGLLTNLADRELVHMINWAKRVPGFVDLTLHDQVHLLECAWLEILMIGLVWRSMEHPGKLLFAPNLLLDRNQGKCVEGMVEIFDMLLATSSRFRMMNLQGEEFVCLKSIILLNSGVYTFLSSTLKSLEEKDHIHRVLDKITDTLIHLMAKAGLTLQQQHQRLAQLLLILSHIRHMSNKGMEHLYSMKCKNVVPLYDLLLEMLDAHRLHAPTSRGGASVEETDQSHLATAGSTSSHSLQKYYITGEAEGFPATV

In the case of `CNCC(O)c1ccc(O)cc1` (centres undefined), the Potency result (in [1]; in experiment [2]; in experiment [3]; in [6]; with Aromatase (Homo sapiens)) was “inactive” throughout. For the same molecule, the molecule was called inactive in experiment [4], in experiment [5], in experiment [7] and in [8].
On to `CCOP(=S)(OCC)Oc1ccc([N+](=O)[O-])cc1`, for which the Potency entry (in experiment [1]; in [9]; in [2]; in the experiment with Aromatase (Homo sapiens)) was “inactive” in each case. Also, the molecule was called inactive in experiment [4] and in [8].
For `O=[N+]([O-])c1ccc(Cl)cc1`, the Potency entry (in [1]; in experiment [9]; in experiment [2]; with Aromatase (Homo sapiens)) was “inactive” throughout. Besides, the outcome in experiment [4] and in experiment [8] was inactive.
For the molecule `C/C=C/c1ccc2c(c1)OCO2`, the Potency result (in experiment [1]; in [9]; in experiment [2]; with Aromatase (Homo sapiens)) was “inactive” in each case. In addition, the call in experiment [4] and in [8] was inactive.
For `O=C(O)COc1ccccc1`, the Potency entry (in experiment [1]; in experiment [2]; in [3]; in [6]; with Aromatase (Homo sapiens)) was “inactive” throughout. The outcome in [4], in experiment [5], in experiment [7] and in experiment [8] was inactive.
For `N#CN=C(N)N`, the Potency entry (in [1]; in experiment [2]; in [3]; in [6]; with Aromatase (Homo sapiens)) was “inactive” each time. Further, the molecule was called inactive in experiment [4], in [5], in experiment [7] and in experiment [8].
Consider `FC(F)(F)c1ccc(Cl)cc1`, for which the Potency result (in [1]; in experiment [2]; in experiment [3]; in experiment [6]; with Aromatase (Homo sapiens)) was “inactive” each time. The call in experiment [4], in experiment [5], in experiment [7] and in experiment [8] was inactive.
Turning to `Oc1ccc(Cl)cc1`, the Potency entry (in [1]; in experiment [9]; in experiment [2]; in the experiment with Aromatase (Homo sapiens)) was “inactive” throughout. Further, the molecule was classed as inactive in experiment [4] and in experiment [8].
On to `CN(C)C(=O)C(c1ccccc1)c1ccccc1`, for which the Potency entry (in experiment [1]; in [9]; in experiment [2]; with Aromatase (Homo sapiens)) was “inactive” throughout. Moreover, the molecule was called inactive in experiment [4] and in experiment [8].
Take `O=S(=O)(O)OOS(=O)(=O)O`: the Potency result (in [1]; in experiment [9]; in experiment [2]; in the experiment with Aromatase (Homo sapiens)) was “inactive” throughout. The call in experiment [4] and in [8] was inactive.
On to `Cc1ccc(N=C=O)cc1N=C=O`, for which the Potency result (in [1]; in experiment [9]; in [2]; with Aromatase (Homo sapiens)) was “inactive” in each case. Further, the outcome in [4] and in [8] was inactive.
`Cc1ccccc1N`: the Potency result (in [1]; in [9]; in experiment [2]; with Aromatase (Homo sapiens)) was “inactive” each time. The molecule was classed as inactive in experiment [4] and in experiment [8].
In the case of `Oc1c(Br)cc(Br)cc1Br`, the Potency entry (in experiment [1]; in experiment [2]; in [6]; with Aromatase (Homo sapiens)) was “inactive” each time. Besides, the Potency result in [3] was “inactive and 61.8 µM [inconclusive] (active)”. Moreover, the outcome in [4], in experiment [5], in [7] and in experiment [8] was inactive.
Regarding `CNC(=O)O/N=C/C(C)(C)S(C)=O` (centres undefined), the Potency result (in [1]; in experiment [2]; in experiment [3]; in [6]; in the experiment with Aromatase (Homo sapiens)) was “inactive” throughout. The result in experiment [4], in [5], in experiment [7] and in experiment [8] was inactive.
Consider `CNc1cnn(-c2cccc(C(F)(F)F)c2)c(=O)c1Cl`, for which the Potency entry (in [1]; in experiment [9]; in [2]; with Aromatase (Homo sapiens)) was “inactive” in each case. Also, the result in experiment [4] and in experiment [8] was inactive.
As for `N#Cc1ccccn1`, the Potency result (in experiment [1]; in experiment [2]; in experiment [3]; in experiment [6]; in the experiment with Aromatase (Homo sapiens)) was “inactive” in each case. Also, the molecule was called inactive in [4], in experiment [5], in [7] and in [8].
As to `CN(C)C(=O)Cl`, the Potency result (in [1]; in experiment [2]; in [3]; in [6]; with Aromatase (Homo sapiens)) was “inactive” in each case. Besides, the call in [4], in experiment [5], in experiment [7] and in [8] was inactive.
In the case of `c1ccc2c(c1)CCCC2`, the Potency entry (in experiment [1]; in [2]; in experiment [3]; in [6]; with Aromatase (Homo sapiens)) was “inactive” in each case. In addition, the result in experiment [4], in [5], in [7] and in experiment [8] was inactive.
On to `Nc1ccc(N)cc1`, for which, in experiment [1], the Potency result is “inactive and 30.8 µM (active)”. Moreover, the Potency result (in experiment [9]; in [2]; with Aromatase (Homo sapiens)) was “inactive” in each case. The call in experiment [4] and in [8] was inactive.
Take `C=CCN=C=S`: the Potency entry (in experiment [1]; in experiment [2]; in [3]; in [6]; in the experiment with Aromatase (Homo sapiens)) was “inactive” throughout. Also, the call in experiment [4], in experiment [5], in [7] and in experiment [8] was inactive.
For `CN1C(=O)CCS(=O)(=O)C1c1ccc(Cl)cc1` (centres undefined), the Potency result (in experiment [1]; in experiment [9]; in [2]; in the experiment with Aromatase (Homo sapiens)) was “inactive” throughout. Moreover, the result in experiment [4] and in experiment [8] was inactive.
For `C[C@H]1C(=O)O[C@@H]2CCN3CC=C(COC(=O)[C@](C)(O)[C@]1(C)O)[C@H]23`, the Potency entry (in experiment [1]; in experiment [2]; in experiment [3]; in experiment [6]; with Aromatase (Homo sapiens)) was “inactive” throughout. For the same molecule, the molecule was called inactive in [4], in experiment [5], in experiment [7] and in [8].
For the molecule `CSc1nnc(C(C)(C)C)c(=O)n1N`, the Potency result in experiment [1] and in experiment [2] was “inactive” throughout. The call in experiment [4] and in [8] was inactive.
On to `OCCCCO`, for which the Potency result (in experiment [1]; in [2]; with Aromatase (Homo sapiens)) was “inactive” throughout. In addition, the result in experiment [4] and in experiment [8] was inactive.
In the case of `COP(=S)(OC)SCN1C(=O)c2ccccc2C1=O`, the Potency entry (in [1]; in experiment [2]; with Aromatase (Homo sapiens)) was “inactive” throughout. The result in experiment [4] and in [8] was inactive.
